Source: PubChem BioAssay (NCATS)
Records with an inconclusive call do not appear. Entries that show only a call come without a potency. Calls of active or inactive are those of the source. Calls come from the whole dose curve; as a rule, active = well fitted inhibition curve with a large enough effect; inconclusive = small, poorly fitted or top-dose-only effect; inactive = flat fitted curve, though single readings scatter.

These compounds were tested against Voltage-gated inwardly rectifying potassium channel KCNH2 (Homo sapiens) (UniProt Q12809) (assay: qHTS Assay for Small Molecule Inhibitors of the Human hERG Channel Activity (AID 588834;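 note: top concentration of the series differs between compounds; lower thallium flux fluorescence means stronger hERG block; nearly all actives have a fitted effect of over 50% in size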)). Conditions: U2OS BacMam hERG, FluxOR thallium flux fluorescence; series mostly up to 46.1 µM.
Procedure, shortened: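 Thallium serves as surrogate for K+ influx through BacMam-delivered hERG in U2OS cells. Compounds are added for about 10 minutes after dye loading; stimulation buffer then starts flux, monitored kinetically on FDSS.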

Chain of Voltage-gated inwardly rectifying potassium channel KCNH2 (Homo sapiens) (Q12809 whole entry, looked up): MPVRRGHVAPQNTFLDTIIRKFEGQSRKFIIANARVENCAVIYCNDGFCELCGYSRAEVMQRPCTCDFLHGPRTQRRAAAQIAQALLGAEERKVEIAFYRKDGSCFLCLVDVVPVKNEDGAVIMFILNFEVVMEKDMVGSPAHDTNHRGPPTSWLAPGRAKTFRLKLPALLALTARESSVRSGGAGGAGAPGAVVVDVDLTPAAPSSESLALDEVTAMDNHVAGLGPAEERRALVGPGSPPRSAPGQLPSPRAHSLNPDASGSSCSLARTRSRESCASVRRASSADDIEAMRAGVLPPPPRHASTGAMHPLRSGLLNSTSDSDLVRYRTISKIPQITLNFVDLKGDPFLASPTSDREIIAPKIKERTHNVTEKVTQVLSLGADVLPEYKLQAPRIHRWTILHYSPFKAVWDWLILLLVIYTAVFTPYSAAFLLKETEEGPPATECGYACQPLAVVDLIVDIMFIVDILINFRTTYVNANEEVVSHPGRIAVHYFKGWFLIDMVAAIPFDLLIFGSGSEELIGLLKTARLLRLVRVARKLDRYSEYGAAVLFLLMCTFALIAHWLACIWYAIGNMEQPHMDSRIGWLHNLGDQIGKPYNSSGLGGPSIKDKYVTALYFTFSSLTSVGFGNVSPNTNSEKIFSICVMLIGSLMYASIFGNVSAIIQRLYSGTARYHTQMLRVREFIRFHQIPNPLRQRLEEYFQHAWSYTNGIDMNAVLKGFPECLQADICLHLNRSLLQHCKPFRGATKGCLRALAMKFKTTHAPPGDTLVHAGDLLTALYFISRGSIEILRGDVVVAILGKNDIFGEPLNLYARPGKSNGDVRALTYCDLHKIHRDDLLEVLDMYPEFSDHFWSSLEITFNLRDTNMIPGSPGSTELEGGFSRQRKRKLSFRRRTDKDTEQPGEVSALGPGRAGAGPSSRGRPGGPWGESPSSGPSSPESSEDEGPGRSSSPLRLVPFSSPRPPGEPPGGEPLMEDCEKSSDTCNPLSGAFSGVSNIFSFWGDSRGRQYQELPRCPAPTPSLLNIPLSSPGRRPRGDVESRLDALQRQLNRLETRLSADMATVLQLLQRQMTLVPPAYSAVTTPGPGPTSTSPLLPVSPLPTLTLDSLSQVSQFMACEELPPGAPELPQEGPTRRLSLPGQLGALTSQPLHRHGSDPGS

Q: `Cc1c(O)c(=O)ccn1C` was tested. Which Potency did it give?
A: Its Potency is “inactive”.

Q: With `CO/N=C(\C(=O)N[C@@H]1C(=O)N2C(C(=O)O)=C(CSc3nc(C)c(CC(=O)O)s3)CS[C@H]12)c1csc(N)n1` as the compound, how does the Potency read?
A: The Potency was “inactive”.

Q: With `CCOC(=O)[C@H](CS)NCCN[C@@H](CS)C(=O)OCC` as the compound, how does the Potency read?
A: Its Potency is “inactive”.

Q: With `O=C1c2c(O)cccc2[C@H]([C@@H]2O[C@H](CO)[C@@H](O)[C@H](O)[C@H]2O)c2cc(CO)cc(O)c21` as the compound, how does the Potency read?
A: The Potency was “inactive”.

Q: For `C=CC1=C(C(=O)O)N2C(=O)[C@@H](NC(=O)/C(=N\O)c3csc(N)n3)[C@H]2SC1` (stereo in doubt), which Potency is on record?
A: Its Potency is “inactive”.

Q: How did the Potency turn out when `CN[C@H](CC(C)C)C(=O)N[C@H]1C(=O)N[C@@H](CC(N)=O)C(=O)N[C@H]2C(=O)N[C@H]3C(=O)N[C@H](C(=O)N[C@@H](C(=O)O)c4cc(O)cc(O)c4-c4cc3ccc4O)[C@H](O)c3ccc(c(Cl)c3)Oc3cc2cc(c3O[C@@H]2O[C@H](CO)[C@@H](O)[C@H](O)[C@H]2O[C@H]2C[C@](C)(N)C(O)[C@H](C)O2)Oc2ccc(cc2Cl)[C@H]1O` (stereo partly specified) was run?
A: The Potency was “inactive”.

Q: For `CO/N=C(\C(=O)N[C@@H]1C(=O)N2C(C(=O)O)=C(C[N+]3(C)CCCC3)CS[C@H]12)c1csc(N)n1`, which Potency is on record?
A: Its Potency is “inactive”.

Q: For `C=N[C@@H](C(=O)N[C@@H]1C(=O)N2[C@@H]1SC(C)(C)[C@@H]2C(=O)O)c1ccccc1`, which Potency is on record?
A: Its Potency is “inactive”.

Q: How did the Potency turn out when `CC1CS(=O)(=O)CCN1/N=C/c1ccc([N+](=O)[O-])o1` (stereo unspecified) was run?
A: Its Potency is “inactive”.

Q: For `CCCCCCCCCCCCCCCCCC[N+](C)(C)CCC[Si](OC)(OC)OC`, which Potency is on record?
A: Its Potency is “inactive”.

Q: With `CCCCCCCCCCCCCCCC(=O)OC[C@@H](O)[C@H]1OC[C@H](O)[C@H]1O` as the compound, how does the Potency read?
A: The Potency was “inactive”.
